Measurements taken from PubChem BioAssay AID1347426 (Functional Genomics Laboratory (NCATS/FGL), 2020).
The campaign covered roughly 31,000 sequences. About 1,400 (4.5%) were called active.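 Rule for the calls: active = median seed-adjusted z-score above 1 or below -1; inactive = the rest.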 This excerpt belongs to a sample that is enriched for actives.

Assay: Novel Modifiers of Survival Motor Neuron (SMN) Protein: Gene Identification via Genome-wide siRNA Screen;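 note: luminescence tracks full-length SMN protein made from the SMN2 reporter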
Conditions: HEK293T SMN2-luciferase reporter, siRNA knockdown, 72 h; actives lie on both sides
Method in brief: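 HEK293T cells stably carrying an SMN2 promoter/splicing cassette–luciferase reporter were reverse-transfected with 1 pmol siRNA per well (druggable-genome library, 3 siRNAs per gene) and grown 72 h at 37 °C. Luminescence, normalized to negative-control siRNA and log10-transformed, was scored as MAD.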

Sequence | median seed-adjusted z-score
GAGCCUGACUCAGUCUUUATT against AQP9 | -0.192 (inactive)
CCACAUGACUUAUUAUGCATT against DCN | 0.326 (inactive)
GGACUUUGAUUGCUAGCAATT against CTRC | -0.104 (inactive)
CUCUCAGACAAGCUACUGATT against CCL27 | 0 (inactive)
CCAUGAUCCUGUGGAUAAATT against HNRNPA2B1 | 1.33 (active)
CUACAAAAGUUUUUCCAGATT against COX7A2L | 0 (inactive)
CAACACCGCCCACAACAAATT against TRIM25 | 0.859 (inactive)
GACUACCAGUUGAUCAUGUTT against TTBK1 | 0.00054 (inactive)
GCUCAUCUGGAUAACCUGATT against ZNF513 | -0.0616 (inactive)
GCAUGAUCUAGAUCGAGUATT against UQCRFS1 | -1.28 (active)
GCGUUGACCAAGACUCAUATT against TP53BP2 | 0.157 (inactive)
CCACAGAGAUAAGCAGUCATT against IL15RA | -0.0113 (inactive)
GCAUUACAGUACUUACGUATT against BTAF1 | -1.19 (active)
CGCUUAACAUUGGAGUUCATT against ATG7 | -0.328 (inactive)
AGAUAUUUGUUAUCGCUGUTT against CNBP | -1.14 (active)
CCGAAUCAUUAUGCACCAATT against OCLN | 0.232 (inactive)
AGAGAAUCUCGAGGAUAUATT against ZNF74 | 1.17 (active)
CCAUAUCGAAUAAUAAUGATT against SCRT1 | -0.483 (inactive)
UCUACGACGUGGACGGUAATT against RCVRN | 0.562 (inactive)
CGACUUGUUGUAUAAGUAUTT against DYNC1LI2 | -0.491 (inactive)
GCAAUUGUCUGAUUAAUCATT against MB | 0.504 (inactive)
CAAGGGUUUUCUUACAAUATT against GNA13 | 0 (inactive)

Sequence | median seed-adjusted z-score
GCUACAUCCUGUUCGAGAATT against CYP27A1 | -0.391 (inactive)
GGGCGAGUAUGACCGAUCATT against CTRL | 0.0758 (inactive)
CCGCCUUUCAAGAACGUAATT against IARS | -0.198 (inactive)
CCAAAGAUGUUUCAUCUGATT against PCDHGA7 | 0.705 (inactive)
GCUUUUCUCUUACAAUUCATT against ZNF557 | -0.197 (inactive)
GCUCGUAAGUUGGUGAUCATT against TPM3 | 0.111 (inactive)
CCAUAGUAGUGACUACCAUTT against GRIA3 | -0.358 (inactive)
CAACUUCUCCGUAGCAGAATT against AKT2 | 0 (inactive)
GACCUAUGCAGUUCGAAAATT against SFRS1 | -1.66 (active)
CCCAACAACUGGUAUCUUUTT against CD33 | -0.355 (inactive)
CCCAGGAACUGCUAACGAATT against SETMAR | 0.191 (inactive)
CCGGCUACACCUUCCGUAATT against DNAJB8 | -1.09 (active)
GCAUGUCUCUAAUAUUCCUTT against RBM9 | 0.895 (inactive)
GAUGCAUGUUUGUAAAAAUTT against KCNJ6 | -1.6 (active)
GGAGAGCUGUGAAAAGUCATT against CCR8 | -0.206 (inactive)
GCAUAGAAGGCUUCACGAATT against PLCH1 | -0.00634 (inactive)
CGUCUAUACUUACAAGCUUTT against SF3B3 | -2.53 (active)
GCAAGAUUAGACAUACUGATT against PSMC6 | -0.578 (inactive)
GGAUCCUACUGGUAAAACUTT against NUDT5 | 0.228 (inactive)
GGAGACCUGCGAUUACUUUTT against BARX2 | -0.206 (inactive)
GGAUGUAUUGUCGCCUGUATT against RENBP | 0.587 (inactive)
GGACUCUACUGCUAAAGUATT against TBC1D8B | -0.985 (inactive)

Sequence | median seed-adjusted z-score
GUUUCACCAUCGUUCGUGATT against PROKR2 | 0.328 (inactive)
CCAAGCAAAUAGUAGAAGATT against CYLC1 | 0.177 (inactive)
GCAGUACAGUGAAUGCCGATT against AKAP8 | -0.252 (inactive)
UCGUGGUUGUUAAUUUGAATT against CSNK1E | -0.796 (inactive)
CGGAUGCACAAGCUAAAUATT against BHLHA15 | -0.199 (inactive)
CGGAAGGUGUAUGAACUGATT against ICAM1 | 0.345 (inactive)
GUAUGGUCGGUUUACAAUATT against YES1 | -0.508 (inactive)
ACACCUACAUGAUGACGCATT against EVX2 | 0.181 (inactive)
CAUCUGACCCUAACUGAAATT against ZMYND10 | 0.255 (inactive)
GCUCCGCAAAUGUGGUUGATT against ZNF714 | 0 (inactive)
GAACUUUGAUGACGAGUGATT against RAD23A | -1.13 (active)
GUGGAACAAUUGUAACAGATT against ETF1 | -1.12 (active)
AGUUCUCGGAGGUGCUUAATT against CKB | -0.236 (inactive)
CUGUUCUGCUUAUAUGGAATT against HNRPLL | 0 (inactive)
CAACCUAUCAUAUCUGUUUTT against SLC22A16 | 0.0878 (inactive)
GCACAGGACAGACAGGCUATT against SRC | -0.0246 (inactive)
GCAAGUCCACGUUCCUCAATT against GNA12 | 0.598 (inactive)
CACUGUUUCUUCACCGGCATT against ZDHHC22 | 0.00446 (inactive)
CCACUAGUGAAACAACCAATT against PCLO | -0.734 (inactive)
CGAUGCUUGUCAGUCCCAATT against NOTCH4 | -0.384 (inactive)
AGAUCUCGUGGUUCUGGAATT against RPUSD1 | 0.327 (inactive)
GCUUCACCAUCGAAUCCAATT against FLT4 | -0.861 (inactive)

Sequence | median seed-adjusted z-score
GAGCUUCAACUAACAGGAATT against NUPL2 | 0.134 (inactive)
CAGAUGUGGUGAUGCGUGATT against DMBX1 | -0.207 (inactive)
AGAUCAAGUUUGCCCUAAATT against HDGF2 | 0 (inactive)
AGUGACAGAGUACAAGAUATT against EIF3G | -0.198 (inactive)
CAGUCGAUGUCCAUGAAUATT against LRRN1 | -0.407 (inactive)
CAGUUCCAGAUGAACCAUATT against DHDDS | 0.0122 (inactive)
AGAAUGUCUUGAUUGUGGATT against HPRT1 | -0.0463 (inactive)
GGUCAACGAUGACAACCGATT against ITGB4 | -0.226 (inactive)
ACUUCAACAUGACCAAAAATT against PPARD | 0.0283 (inactive)
AGAUCAUGACUUGUGCUGATT against SEZ6L2 | -0.331 (inactive)
CCACUCCAUUGAAGAUGUATT against SREBF1 | -0.0469 (inactive)
GGAGCAAAACAGAUCUUGATT against PINX1 | 0.11 (inactive)
GAAGUGUUAUGUAAGGAGATT against EPHX2 | 0 (inactive)
CCAACAGGAGAGUACGUGATT against STRADA | 0.415 (inactive)
CUACCACAAUCAUCGAAAATT against FABP3 | -0.0786 (inactive)
CCAUUAACGAGCUGCUUAATT against PLK1 | -2.57 (active)
GACAUCGCAUGGUACAAGATT against NFASC | 0.594 (inactive)
GAAGUUUACUUAUCUGGGUTT against PRKAB1 | 0.536 (inactive)
CAUUCGGUAUUUUAUUCUATT against SNRPD1 | -2.97 (active)
ACAUGGACGUGAAAGGGAATT against WFIKKN2 | -0.353 (inactive)
GGAUCGAUAUCAAGAUAUUTT against AVEN | 0.184 (inactive)
GGGAAGCUAUGCGAAAUUATT against RBPJ | -0.452 (inactive)

Sequence | median seed-adjusted z-score
GCUCUUUGCCGUUUCUAAUTT against SLC29A2 | -0.0569 (inactive)
GUAGCAGGGCUGAACCCAUTT against ZMAT5 | 0.292 (inactive)
GGCUCAAUAUGGAGGAUUATT against NPR3 | -0.436 (inactive)
GGAAUAACAGUUGUAGGAATT against TMTC3 | 0.266 (inactive)
ACUGCAAUCUGUUGCCCAATT against CLIC5 | 0 (inactive)
CAAACCGAAUAGAAACUUUTT against PSMC1 | -2.23 (active)
GGAGAGAGCUCUCACAUCUTT against PPT1 | 0.727 (inactive)
GAACCAGGAGAGAAUAGAATT against PDGFRL | 0.0203 (inactive)
GAAGAAUAGUGAUGCUCGATT against GRIA1 | 0.927 (inactive)
CUUCGUAUGUUUACAAGAATT against GUCY2C | -0.0181 (inactive)
GGAUCGAGUUUGAUAACGATT against ITGA6 | -0.224 (inactive)
AGAUGUUCUGAGGCUGAUATT against OASL | 1.02 (active)
GCUUAGGUCUUGCUCUCAATT against YWHAE | 1.38 (active)
CCAUGAUACUCCACUCCCATT against GUCA2A | 0.121 (inactive)
GGAUAUGCAUGCAAUCAAATT against ADAM23 | -0.0279 (inactive)
CAUCAAACCUGGGAACAAATT against ZNF225 | 0.0761 (inactive)
GCUUUGGAAGGGUUUGAUATT against DCT | -0.184 (inactive)
CGACAGGGUAUCCAACUAATT against WASL | 0.143 (inactive)
CGAUCGUCUUCUGAUCAAATT against DPYSL2 | -0.569 (inactive)
GCAGGUAGCUCAUAUGUUUTT against WDR31 | 0.796 (inactive)
